Hits are enriched below; roughly 3.3% of the tested compounds scored in any of these assays.
NS1 inh: influenza NS1 inhibition | Potency, µM (highest dose often 46.1 µM) | hit rate 0.4% among 270,000; calls by dose curve; further: actives are rising curves; nearly all actives have a fitted effect of over 50% in size
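In this qHTS, NS1 from influenza A is expressed in budding yeast, where it slows growth. Cells are switched from glucose to 2% galactose medium (pH 6.0, -URA), treated with compound, and growth recovery is read at OD600.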
SARS PLpro yeast: inhibitors of SARS-CoV papain-like protease in yeast | S. cerevisiae expressing SARS-CoV PLpro, growth rescue | Potency, µM (highest dose often 32.9 µM), most hits filed as activators | hit rate 0.19% among 330,000 | AID 485353; calls by dose curve; further: nearly all actives have a fitted effect of over 55% in size
Sm TGR inh: S. mansoni TGR enzyme inhibition; purified TGR, DTNB reduction, TNB absorbance 405 nm; Potency, µM (titrated, usually from 114 µM), hits mostly inhibitors; hit rate 3% among 360,000; Q962Y6; further: nearly all actives have a fitted effect of over 60% in size
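Kinetic colorimetric format: TGR-catalysed, NADPH-driven DTNB reduction monitored via TNB absorbance. Enzyme dispensed at 20 nM; compound exposure 15 min at room temperature before reaction start.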
TbPYK inhibitor: blocks Trypanosoma brucei pyruvate kinase; Potency, µM (doses to about 76.8 µM), most hits filed as inhibitors; AID 624173; TbPYK enzyme, Kinase-Glo Plus ATP luminescence, 45 min; Q57TT1; hit rate 0.12% among 410,000; further: nearly all actives have a fitted effect of over 50% in size
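Glycolytic pyruvate kinase of T. brucei was incubated with substrate, test compound and 130 uM ADP for 45 minutes at room temperature. Luminescent Kinase-Glo Plus signal was measured after 10 minutes.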
LmPK inh: LmPK (Leishmania mexicana) enzyme inhibition. Q27686. purified LmPK, Kinase-Glo ATP luminescence, 1 h. Potency, µM (top dose mostly 57.5 µM), actives largely listed as inhibitors. hit rate 0.37% among 290,000
Target sequence (Q27686 whole entry, looked up): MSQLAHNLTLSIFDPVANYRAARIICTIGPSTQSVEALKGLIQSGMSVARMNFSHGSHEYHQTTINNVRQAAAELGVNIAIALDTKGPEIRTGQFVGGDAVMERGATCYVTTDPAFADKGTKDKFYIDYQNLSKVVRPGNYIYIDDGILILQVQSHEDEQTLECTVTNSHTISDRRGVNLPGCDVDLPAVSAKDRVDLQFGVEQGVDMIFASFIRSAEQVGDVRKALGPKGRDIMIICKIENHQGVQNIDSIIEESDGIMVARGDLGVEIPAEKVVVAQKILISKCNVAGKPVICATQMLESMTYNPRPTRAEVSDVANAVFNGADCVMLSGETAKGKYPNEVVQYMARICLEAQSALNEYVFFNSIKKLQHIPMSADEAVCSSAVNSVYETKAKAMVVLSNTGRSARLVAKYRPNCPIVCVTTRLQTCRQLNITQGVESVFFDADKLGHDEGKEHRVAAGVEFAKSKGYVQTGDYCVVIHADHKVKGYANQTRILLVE
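0.1 nM LmPK, 0.5 mM PEP, 0.1 mM ADP; 50 mM imidazole pH 7.2, 7 mM MgCl2, 50 mM KCl; 1 h RT. Kinase-Glo luminescence readout, normalized to no-enzyme (full inhibition) and uninhibited wells.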
RE007 growth inh: less growth of the S. pombe RE007 Vpr strain | S. pombe RE007 Vpr strain, BacTiter-Glo ATP luminescence, 24 h | AID 651644 | Potency, µM (series often up to 92.2 µM), usual class: inhibitors | hit rate 0.21% among 360,000; active means well fitted falling curve with a large enough effect; inconclusive means small, poorly fitted or top-dose-only effect; inactive means no such curve, though single readings can be large or run the other way; further: nearly all actives have a fitted effect of over 50% in size
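Fission yeast strain RE007, carrying one chromosomally integrated HIV-1 vpr copy, was seeded at OD 0.01 in PMG+AL medium with 23 nL pinned compound. After 24 h at 30 °C and 99% humidity, viability was read by BacTiter-Glo luminescence.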
Each line names hits and unclear results; the compound was inactive in the other large screens. Unless noted, the call rests on the fitted dose curve; in most records, active means well fitted curve in the direction sought with a large enough effect; inconclusive means small, poorly fitted or top-dose-only effect, or another doubt; inactive means no such curve, though single readings can be large; an effect the other way counts as inactive or inconclusive.

Cn1c(=O)c2sccc2n2c(CCCC(=O)Nc3ccc(Oc4ccc(Cl)cc4)cc3)nnc12	none (no result: NS1 inh, SARS PLpro yeast, LmPK inh, RE007 growth inh)
Cc1ccc2cc(CN(CC3CCCO3)S(=O)(=O)c3ccccc3)c3nnnn3c2c1 (stereo not drawn)	none
COc1cccc(NC(=S)Nc2ccc(Br)cc2Cl)c1	Sm TGR inh 22.4µM
CC(=O)n1cc(N(C(=O)CCl)c2ccc([N+](=O)[O-])cc2)c2ccccc21	Sm TGR inh 0.71µM
CC(=O)[C@@H](C)CCO[C@@]1(C)OCC[C@@H]1C	none (no result: SARS PLpro yeast, Sm TGR inh, TbPYK inhibitor, LmPK inh, RE007 growth inh)
CC1CCN(S(=O)(=O)c2cn(CC(=O)Nc3ccc(F)c(Cl)c3)c(=O)c3ccccc23)CC1	none (no result: NS1 inh, SARS PLpro yeast, LmPK inh, RE007 growth inh)
O=C1ON=C(c2ccccc2)/C1=C/c1ccc(O)cc1	Sm TGR inh inconclusive, TbPYK inhibitor inconclusive
Cc1ccc(-c2cc(C(=O)N3CC(C)OC(C)C3)c3ccccc3n2)o1 (stereo not drawn)	Sm TGR inh 39.8µM (no result: NS1 inh, LmPK inh)
Cc1cccc(Cl)c1NC[C@H](O)CN1CCN(C)CC1	none (no result: SARS PLpro yeast, Sm TGR inh, TbPYK inhibitor, LmPK inh, RE007 growth inh)
COC(=O)C1=C(C)N(Cc2ccco2)C(=O)C1	Sm TGR inh 17.8µM
CC(C)c1cc2c(c(O)c1O)[C@@]13CCCC(C)(C)C1CC2OC3=O (stereo partly drawn)	Sm TGR inh 2.82µM, TbPYK inhibitor inconclusive, LmPK inh 15.8µM
Cc1ccc(-c2cc(C(=O)N3CCC(C)CC3)c3ccccc3n2)cc1	none
CCOc1ccc2nc(NC(=O)c3ccoc3C)sc2c1	TbPYK inhibitor inconclusive, LmPK inh 13µM, RE007 growth inh 10µM
Oc1ccc(O)c(-c2cnns2)c1	Sm TGR inh 79.4µM
CC(C)(C)c1ccc(C(=O)NC(=S)NCC2CCCO2)cc1 (stereo not drawn)	SARS PLpro yeast 12.6µM, Sm TGR inh inconclusive
CCCCc1nc2c(c3c1C[C@H](C)OC3)CN(C(=O)COC)CC2	none (no result: NS1 inh, SARS PLpro yeast, Sm TGR inh, TbPYK inhibitor, RE007 growth inh)
O=C(O)c1cccc(C[C@H](Br)C(=O)O)c1	none (no result: SARS PLpro yeast, Sm TGR inh, TbPYK inhibitor, LmPK inh, RE007 growth inh)
O=C(O)/C=C/C(=O)Nc1cccc2c1-c1ccccc1C2=O	none (no result: NS1 inh, SARS PLpro yeast, Sm TGR inh, LmPK inh)
O=C(CCl)Nc1cn(-c2ccccc2)nc1-c1ccc(F)cc1	Sm TGR inh 32µM (no result: NS1 inh)
CCS(=O)(=O)c1ncc(Cl)c(C(=O)N(Cc2ccccc2)Cc2ccco2)n1	Sm TGR inh 8.9µM (no result: NS1 inh, SARS PLpro yeast, LmPK inh, RE007 growth inh)
COc1ccc(OC)c(-c2nnc3n(Cc4ccc(C)cc4)c(=O)c4ccccc4n23)c1	none (no result: NS1 inh, SARS PLpro yeast, LmPK inh, RE007 growth inh)
Cc1nc(N)nc(N/N=C/c2c(F)cccc2Cl)n1	none
O=[N+]([O-])C(/C=C(/Cl)[N+](=O)[O-])=C(N1CCCCC1)N1CCCCC1	Sm TGR inh 25µM
O=C(CCCn1ccc2cc(S(=O)(=O)N3CCCC3)ccc21)NCc1ccc(Cl)cc1	none (no result: NS1 inh, SARS PLpro yeast, LmPK inh, RE007 growth inh)
COc1ccc(CNC(=O)c2nc(Cn3nc(C)c(Br)c3C)no2)cc1OC	none (no result: NS1 inh, SARS PLpro yeast, LmPK inh, RE007 growth inh)
O=P(/C(=N/O)Sc1ccccc1)(N1CCOCC1)N1CCOCC1	Sm TGR inh 12.6µM
O=C1CS/C(=N/N=C/c2ccccc2)N1Cc1ccco1	Sm TGR inh 39.8µM
Cc1ccc(S(=O)(=O)N(C)C[C@H]2OCCCC[C@@H](C)Oc3ccc(N(C)C)cc3C(=O)N([C@H](C)CO)C[C@@H]2C)cc1	TbPYK inhibitor 7.9µM (no result: NS1 inh, SARS PLpro yeast, Sm TGR inh, LmPK inh)
O=C1NC(=O)N(c2ccccc2)C(=O)/C1=C/c1ccc2c(c1)Cc1ccccc1-2	Sm TGR inh inconclusive (no result: NS1 inh, TbPYK inhibitor, RE007 growth inh)
COc1coc(C(O)C[N+](=O)[O-])cc1=O (stereo not drawn)	Sm TGR inh 50µM, TbPYK inhibitor inconclusive
CC(C(O)c1cc(=O)c(OCc2ccccc2)co1)[N+](=O)[O-] (stereo not drawn)	none (no result: NS1 inh, SARS PLpro yeast, Sm TGR inh, LmPK inh)
Cc1ccc2cc(CN(Cc3nnnn3Cc3ccco3)CC3CCCO3)c(=O)[nH]c2c1C (stereo not drawn)	Sm TGR inh 17.8µM
COCCNC(=S)NC(=O)c1ccc(C(C)(C)C)cc1	Sm TGR inh 39.8µM (no result: NS1 inh)
COc1ccc(C(O)(CCN2CCCCC2)C2CCCCC2)cc1 (stereo not drawn)	Sm TGR inh 1.4µM
COc1ccc(C(C)=O)cc1COC(=O)c1cccnc1Cl	Sm TGR inh 13µM
CN(C)CCC(=O)c1ccc2c(c1)OCO2	Sm TGR inh 0.631µM, RE007 growth inh 11.2µM
CC(C)Oc1ccc(CNC(=O)C2=Cc3ccccc3OC2)cc1	none (no result: NS1 inh, SARS PLpro yeast, LmPK inh, RE007 growth inh)
Fc1ccc(N2CCN(c3ncnc4[nH]ncc34)CC2)cc1	none (no result: NS1 inh, SARS PLpro yeast, LmPK inh, RE007 growth inh)
Cc1ccc(Nc2c(-c3ccc(C)o3)nc3ncccn23)cc1	Sm TGR inh 20µM

Assay outcomes deposited in PubChem BioAssay by National Center for Advancing Translational Sciences (NCATS).
